An excerpt weighted towards active compounds, which were near 2.3% of everything screened.
MEKK3 PB1 HTS – modulators of MEKK3-MEK5 PB1 binding, primary screen, biochemical, wildtype MEKK3, multiplex bead flow cytometry, Alexa488-MEK5; bead-based flow cytometry, Alexa488-MEK5 binding to MEKK3; actives lie on both sides; 0 = blocked by unlabeled MEK5, 100 = vehicle; binding response (% of control), % at 10 µM; 1.4% of 290,000 active; AID 1529, 2009;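 active means binding response more than 3 SD above or below the average of its plate-row segment, actives on both sides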;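 further: Alexa488 bead fluorescence after subtracting the streptavidin-only scavenger bead signal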
UBC13 polyUb – UBC13 polyubiquitin chain formation inhibitors, primary screen, biochemical, TR-FRET, uHTS; Ubiquitin-conjugating enzyme E2 N (Homo sapiens), P61088; inhibition, % at 20 µM; 0.47% of 330,000 active; in the data active means inhibition above about 45%, passing the limit was not always enough
Target sequence (P61088 whole entry, looked up): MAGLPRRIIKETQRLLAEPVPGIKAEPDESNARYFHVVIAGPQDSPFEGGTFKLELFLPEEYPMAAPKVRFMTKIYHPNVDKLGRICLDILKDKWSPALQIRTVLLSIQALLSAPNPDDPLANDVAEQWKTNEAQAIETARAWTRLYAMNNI
MEKK2 WT-MEK5 – modulators of MEK5 binding to wildtype MEKK2, primary screen, biochemical, multiplex bead flow cytometry, Alexa488-MEK5 | Mitogen-activated protein kinase kinase kinase 2 (Homo sapiens), Q9Y2U5 | Alexa488-MEK5 binding to MEKK2 WT; actives lie on both sides | 1.1% of 290,000 active | binding response (% of control), % at 10 µM; in the data active means binding response below about 67% or above about 130%
MEKK2 mut-MEK5 – MEK5 binding signal on mutant MEKK2 PB1, primary screen, biochemical, multiplex bead flow cytometry, Alexa488-MEK5; Alexa488-MEK5 binding to MEKK2 mutant; 0.35% of 290,000 active; percent response, % at 10 µM; in the data active means percent response above about 24%, passing the limit was not always enough
MEKK2wt confirm – modulators of MEK5 binding to wildtype MEKK2, confirmation, biochemical, single concentration, multiplex bead flow cytometry | AID 1892, 2009 | shares compounds with MEKK3 PB1 HTS | Alexa488-MEK5 binding to MEKK2 WT; actives lie on both sides | binding response (% of control), % at 10 µM | 2.4% of 5,900 active; in the data active means binding response below about 16% or above about 210%; inactive means in between
MEKK2mut confirm – mutant MEKK2 PB1-MEK5 binding signal retest – biochemical, single concentration, multiplex bead flow cytometry, confirmation | shares compounds with MEKK3 PB1 HTS | Alexa488-MEK5 binding to MEKK2 mutant | percent response, % at 10 µM | 2% of 5,900 active | AID 1893, 2009; in the data active means percent response mostly above about 71%, no sharp cut-off; inactive means mostly below about 38%;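 further: higher means compound restores mutant binding toward wildtype level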
MEKK3 confirm – MEKK3 wild-type PB1 binding to MEK5, inhibitors, confirmation, biochemical, bead multiplex flow cytometry, single concentration, wildtype | shares compounds with MEKK3 PB1 HTS | binding response (% of control), % at 10 µM | 1.8% of 5,900 active | Alexa488-MEK5 binding to MEKK3; stronger effect = lower value;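 active means binding response below 72% of control, or above a set upper limit, though filed actives all read lower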;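 further: 100% = DMSO only wells and 0% = binding blocked by excess unlabeled MEK5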
Starred values were filed as active, the others as inactive; ? = inconclusive; . = not tested or not shown; [ ] = remark or other dose.

SMILES	MEKK3 PB1 HTS	UBC13 polyUb	MEKK2 WT-MEK5	MEKK2 mut-MEK5	MEKK2wt confirm	MEKK2mut confirm	MEKK3 confirm
CCOC(=O)c1c(CSc2ccc(CC)cc2)oc2ccc(O)c(CN(C)C)c12	112	43	153*	36*	166	38	109
C=CCNC(=O)/C=C/c1c(F)cccc1Cl	184*	-12	109	1	100	-1	105
O=C(COc1cccc(NC(=O)c2cccs2)c1)c1ccc(F)cc1	138*	4	105	1	104	2	105
C#CCOCCOCCOCCNc1nc(N2CCN(C(=O)[C@H](CCCCN)n3cc([C@@H](N)CO)nn3)CC2)nc(N2CCN(C(=O)[C@H](Cc3cc4ccccc4[nH]3)n3cc([C@@H](N)CC(C)C)nn3)CC2)n1	111	100*	195*	67*	125	14	104
CC1(C)CC(=O)C2=C(C1)Nc1ccccc1NC2c1ccc([N+](=O)[O-])cc1 (configuration not stated)	.	-19	.	.	.	.	.
CN1/C(=C\C=C2/C(=O)Oc3ccccc3C2=O)C(C)(C)c2ccccc21	50*[inhibitor]	.	75	-13	84	-30	93
CC(=O)c1cccc(NS(=O)(=O)c2ccc(N/C=C\C(=O)c3ccc(C)cc3)cc2)c1	102	-3	99	-5	.	.	.
O=C1CN(C(=O)COC(=O)c2c(F)cccc2Cl)c2ccccc2N1	.	5	.	.	.	.	.
O=[N+]([O-])c1cc2c(cc1CN1CCN(CCOCCO)CC1)OCO2	112	-9	149*	23	99	-1	99
O=C(NCCCN1CCOCC1)c1cc(Cl)ccc1[N+](=O)[O-]	206*	14	114	2	99	2	100
O=[N+]([O-])c1ccccc1NCCNS(=O)(=O)c1ccc(Cl)cc1	105	-18	101	1	.	.	.
COc1ccc(CN2CCN(Cc3ccccc3F)CC2)cc1OC	101	3	107	5	.	.	.
CS(=O)(=O)N1CCC(C(=O)NCCC2=CCCCC2)CC1	102	0	106	6	.	.	.
CCOC(=O)C1=NNC2(c3ccc(Cl)cc3)C(=O)N(c3ccc(C)cc3)C(=O)C12 (configuration not stated)	105	-9	122	3	.	.	.
Cc1ccccc1S(=O)(=O)c1cc(C#N)c(=O)[nH]c1N	69*[inhibitor]	17	74	-13	102	-1	101
CCCCN(C)C(=O)Cn1c(=O)oc2cc(S(=O)(=O)N3CC(C)CC(C)C3)ccc21 (configuration not stated)	132*	-8	117	29	111	9	102
O=c1c(Cl)c(Cl)cnn1-c1ccccc1	133*	.	108	1	103	3	100
CCN1C(=O)c2cccc3c(S(=O)(=O)NCc4ccccc4)ccc1c23	.	9	.	.	.	.	.
COC(=O)/C=C/CC(C)OS(N)(=O)=O (configuration not stated)	98	-4	152*	7	96	-7	90
Cc1oc(-c2ccccc2Cl)nc1CN1CCCC1c1ccc(F)cc1 (configuration not stated)	102	9	113	2	.	.	.
C=CCOc1ccc(C2NC(=S)NC3=C2CCc2ccccc23)cc1 (configuration not stated)	94	0	93	-17	.	.	.
COc1ccc(CCNC(=O)Cn2cnc3ccccc3c2=O)cc1OC	129*	-3	105	0	105	-1	100
COc1ccc(C(=O)c2c3ccc(C(F)(F)F)cc3[n+]([O-])n2CCCC(N)=O)cc1	.	-15	.	.	.	.	.
COc1cccc(Nc2c3c(nc4c(-c5ccccc5)c(C)nn24)CCC3)c1	132*	30	115	1	30	-19	56*
CC[C@H](C)[C@@H]1NC(=O)c2cc([N+](=O)[O-])cc(F)c2NCCCC[C@@H](C(N)=O)NC(=O)[C@H](CC(N)=O)NC1=O	108	-6	100	2	.	.	.
SMILES	MEKK3 PB1 HTS	UBC13 polyUb	MEKK2 WT-MEK5	MEKK2 mut-MEK5	MEKK2wt confirm	MEKK2mut confirm	MEKK3 confirm
COc1c(/C=N/NC(=O)c2ccncc2)c(CCN(C)C(C)=O)cc2c1OCO2	103	-4	100	2	.	.	.
O=c1[nH]c(SCc2nc3ccccc3c(=O)n2-c2ccccc2C(F)(F)F)nc2ccccc12	67*[inhibitor]	-7	75	-2	98	4	101
COc1ccc(NC(=O)CC(Cc2ccccc2)C(=O)O)cc1 (configuration not stated)	92	5	90	-8	.	.	.
CCOc1ccc(/C=C/C(=O)NCc2ccccc2)cc1	137*	2	108	0	109	11	109
COc1cc(CNCc2cc(OC)c(OC)c(OC)c2)cc(OC)c1	102	-1	105	2	.	.	.
O=[N+]([O-])c1ccc2[nH]c(O)c(N=NC(=S)Nc3cccnc3)c2c1	92	?	89	4	.	.	.
COc1cccc(CN2CC(C(=O)NCc3ccc(Cl)s3)CCC2=O)c1 (configuration not stated)	99	-3	97	3	.	.	.
COc1ccc(C2CC(c3cccs3)=NN2S(C)(=O)=O)cc1OC (configuration not stated)	80	-1	.	70*	100	5	99
CC(=O)Nc1ccc(-c2nc3c(C)cccc3[nH]2)cc1	3.0*[inhibitor]	4	3.0*[inhibitor]	-14	114	6	104
O=C(Cc1coc(-c2ccc(F)cc2)n1)Nc1ccccc1	2.0*[inhibitor]	10	2.0*[inhibitor]	-46	110	2	107
C/C(=N/NC(=O)Cc1c(C)[nH][nH]c1=O)c1ccc(O)cc1	145*	14	113	2	97	-5	100
Cc1ccccc1OCC(=O)N/N=C/c1cccc(Oc2ccc([N+](=O)[O-])cc2[N+](=O)[O-])c1	132*	-8	107	1	97	-9	98
C=CCc1c(C)nc2c(OC)cccc2c1Cl	131*	14	111	-1	103	-2	100
CC1(C)O[C@@H]2[C@H](O1)[C@@H](CO)O[C@H]2n1cnc2c(=O)[nH]cnc21	.	-7	.	.	.	.	.
COc1ccc(CC(=O)OCC(=O)Nc2cccc(Cl)c2)cc1	102	-8	94	-4	.	.	.
